Results filed as inconclusive are left out. Entries that show only a call come without a potency. Active and inactive are the calls of the source. Calls follow the shape of the dose curve; as a rule, active = well fitted cell-killing curve with a large enough effect in the repeat runs; inconclusive = weak or mixed curves, or effect the other way; inactive = no such curve, though single readings can be large or run the other way.
Potency is read from the fitted curve at half-maximal effect.

This experiment is described as follows: qHTS assay for identifying genotoxic compounds that show differential cytotoxicity against isogenic chicken DT40 cell lines with known DNA damage response pathways - wild type cell line (AID 743012). Also: nearly all actives have a fitted effect of over 60% in size. As to conditions: DT40 wild type chicken cells viability, CellTiter-Glo, 40 h; series mostly up to 68.4 µM. The gist of the method:
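First, wild type DT40 cells were plated at 300 per well and equilibrated about 0.5 h at 37 C/5% CO2. Next, compounds in DMSO were added and exposure lasted 40 h. Finally, CellTiter-Glo was added for 30 min at room temperature and luminescence recorded.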
For the compound `CCC1(c2ccccc2)C(=O)NC(=O)N(C)C1=O` (stereo not given), the Potency result was “inactive”.
Under `COc1cc([C@@H]2c3cc4c(cc3[C@@H](O)[C@H]3COC(=O)[C@H]23)OCO4)cc(OC)c1O` stands 0.237 µM (active).
As to `CN1CC[C@@]23CCCC[C@@H]2[C@@H]1Cc1ccc(O)cc13`, the Potency result was “inactive”.
Under `CNC(C)Cc1ccccc1` (stereo not given) stands “inactive”; under `CN[C@@H](C)Cc1ccccc1`, “inactive”.
Then `O=C1C[C@@H]2OCC=C3CN4CC[C@]56c7ccccc7N1[C@H]5[C@H]2[C@H]3C[C@H]46` (tested in a mixture with another compound), with “inactive”; and `C/C=C(\CC)C(=O)NC(N)=O`, with “inactive”; and `C[C@]12CCC(=O)C[C@@H]1CC[C@@H]1[C@@H]2CC[C@@]2(C)[C@H]1CC[C@]2(C)O`, with “inactive”.
Under `Cc1nnc2n1-c1ccc(Cl)cc1C(c1ccccc1)=NC2` stands “inactive”.
Regarding `N#CC(C#N)=Cc1cc(O)c(O)c(O)c1`, the Potency is 21.1 µM (active).
Turning to `O=C(O)CCCO`, the Potency result was “inactive”.
Under `Oc1ccc2c3c1O[C@H]1[C@@H](O)C=C[C@H]4[C@H](C2)NCC[C@@]341` stands “inactive”; under `O=P1(N(CCCl)CCCl)NC(OO)CCO1` (stereo not given), “inactive”.
Under `CCc1cc(OC)c(C[C@@H](C)N)cc1OC` stands 56.7 µM (active).
As to `CC(C)[C@H]1C(=O)N2CCC[C@H]2[C@]2(O)O[C@](NC(=O)[C@@H]3C[C@@H]4c5cccc6[nH]cc(c56)C[C@H]4N(C)C3)(C(C)C)C(=O)N12`, the Potency is 29.8 µM (active).
Under `C[C@]12CC[C@H]3[C@@H](CCC4=C(Cl)C(=O)CC[C@@]43C)[C@@H]1CC[C@@H]2O` stands 16.8 µM (active); under `Clc1ccc(C(Cn2ccnc2)OCc2csc3c(Cl)cccc23)c(Cl)c1` (stereo not given), 12.7 µM (active).
Then `C[C@@H]1[C@@H]2Cc3ccc(O)cc3[C@@]1(C)CCN2CC1CC1`, with “inactive”; and `C[C@@H]1[C@H]2Cc3ccc(O)cc3[C@]1(C)CCN2C`, with 89.3 µM (active); and `CC(C)C[C@H]1C(=O)N2CCC[C@H]2[C@]2(O)O[C@](NC(=O)[C@@H]3C[C@@H]4c5cccc6[nH]cc(c56)C[C@H]4N(C)C3)(C(C)C)C(=O)N12`, with 29.8 µM (active).
Consider `[H+].[H+].[Hg+2].[O-]B([O-])[O-].[c-]1ccccc1`, for which the Potency was 0.266 µM (active).
Under `C[C@@H](Cc1ccccc1)NCCC(c1ccccc1)c1ccccc1` stands 3.59 µM (active); under `CC(N)Cc1ccc2c(c1)OCO2` (stereo not given), “inactive”; under `CN[C@]1(c2ccccc2Cl)CCCCC1=O`, “inactive”.
Under `C[C@]12CC[C@@H]3c4ccc(OC(=O)N(CCCl)CCCl)cc4CC[C@H]3[C@@H]1CC[C@@H]2OP(=O)(O)O` stands “inactive”.

These data come from PubChem BioAssay (Tox21).
